According to PubChem BioAssay:
Calls of active or inactive are those of the source.

Experiments:
[1] = system: Human papillomavirus type 1a protein E7 (residues 44-93); assay: HPV1a E7 fragment binders on microarrays, primary screen, biochemical, small-molecule microarray, residues 44-93, 635 nm fluorescence (AID 1108); details: small-molecule microarray binding, fluorescence 635 nm; higher = more signal;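 further: E7 fragment applied at 1 µg/mL in TBST for 1 h at 4 C; score combines spot fluorescence with its signal to noise ratio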
[2] = modulators of HCV replicon luciferase signal, primary screen, HCV replication inhibitor project, Huh7 cells, luciferase reporter (AID 1109); details: 48 h, higher = more signal;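 further: huh7 hepatoma cells harbouring a luciferase neomycin HCV replicon reporter; luciferase luminescence as measure of HCV replicon replication; test concentration not given here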
[3] = target: Left-right determination factor 2 (Homo sapiens) (UniProt O00292); assay: LEFTY2 binders on small-molecule microarrays, primary screen, biochemical, small-molecule microarray, 635 nm fluorescence scan (AID 1110); details: LEFTY2 binding, higher = more signal
Sequence of Left-right determination factor 2 (Homo sapiens) (O00292 whole entry, looked up): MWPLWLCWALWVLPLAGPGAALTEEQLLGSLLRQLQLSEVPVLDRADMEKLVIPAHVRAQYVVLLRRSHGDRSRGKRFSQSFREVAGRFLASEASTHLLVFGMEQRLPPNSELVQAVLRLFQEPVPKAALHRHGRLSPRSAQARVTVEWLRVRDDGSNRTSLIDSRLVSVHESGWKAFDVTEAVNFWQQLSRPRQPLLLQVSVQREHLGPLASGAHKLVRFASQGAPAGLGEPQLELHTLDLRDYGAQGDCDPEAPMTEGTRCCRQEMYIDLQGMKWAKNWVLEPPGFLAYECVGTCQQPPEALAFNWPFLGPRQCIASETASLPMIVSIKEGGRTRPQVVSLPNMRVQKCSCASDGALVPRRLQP

[4] = target: Calmodulin-1 (Homo sapiens) (UniProt P0DP23); assay: CALM1 binders on microarrays, EGTA buffer, profiling panel, biochemical, small-molecule microarray, Cy5-labelled CALM1 (AID 1111); details: Cy5-CALM1 binding fluorescence, higher = more signal;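 further: labelled calmodulin applied in Tris saline Tween buffer holding calcium plus EGTA and DTT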
[5] = target: Calmodulin-1 (Homo sapiens) (UniProt P0DP23); assay: calcium-bound CALM1 binders on microarrays, profiling panel, artefact control for SMM control-protein annotation, biochemical, small-molecule microarray, Cy5-labelled CALM1, plus calcium (AID 1112); details: Cy5-CALM1 binding fluorescence, higher = more signal;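 further: score merges spot fluorescence with signal to noise from triplicate slides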
[6] = small-molecule microarray binders of probe aWnt5a, primary screen, biochemical, biotinylated probe, 635/667 nm fluorescence (AID 1113); details: higher = more signal;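 further: score merges 667 nm fluorescence intensity with signal-to-noise per printed feature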
[7] = small-molecule microarray binders of probe aShh, primary screen, biochemical, biotinylated probe, 635/667 nm fluorescence (AID 1114); details: higher = more signal;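 further: probe is biotin-labelled aShh protein from a stem cell growth factor screen; measures binding of labelled protein to compounds printed on the slide; score merges feature fluorescence at 667 nm with signal-to-noise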
[8] = small-molecule microarray binders of probe aNog, primary screen, biochemical, biotinylated probe, 635/667 nm fluorescence (AID 1115); details: higher = more signal;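 further: probe is biotinylated aNog protein used at 0.15 µg/mL for 1 h at 4 C; z-score combines 667 nm fluorescence of each spot with its signal to noise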
[9] = target: Torsin-1A-interacting protein 1 (Homo sapiens) (UniProt Q5JTV8); assay: LAP1 binders from COS7 cell lysate, primary screen, small-molecule microarray, 635/667 nm fluorescence (AID 1116); details: COS7-hLAP1 lysate binding, 635 nm fluorescence, higher = more signal
Sequence of Torsin-1A-interacting protein 1 (Homo sapiens) (Q5JTV8 whole entry, looked up): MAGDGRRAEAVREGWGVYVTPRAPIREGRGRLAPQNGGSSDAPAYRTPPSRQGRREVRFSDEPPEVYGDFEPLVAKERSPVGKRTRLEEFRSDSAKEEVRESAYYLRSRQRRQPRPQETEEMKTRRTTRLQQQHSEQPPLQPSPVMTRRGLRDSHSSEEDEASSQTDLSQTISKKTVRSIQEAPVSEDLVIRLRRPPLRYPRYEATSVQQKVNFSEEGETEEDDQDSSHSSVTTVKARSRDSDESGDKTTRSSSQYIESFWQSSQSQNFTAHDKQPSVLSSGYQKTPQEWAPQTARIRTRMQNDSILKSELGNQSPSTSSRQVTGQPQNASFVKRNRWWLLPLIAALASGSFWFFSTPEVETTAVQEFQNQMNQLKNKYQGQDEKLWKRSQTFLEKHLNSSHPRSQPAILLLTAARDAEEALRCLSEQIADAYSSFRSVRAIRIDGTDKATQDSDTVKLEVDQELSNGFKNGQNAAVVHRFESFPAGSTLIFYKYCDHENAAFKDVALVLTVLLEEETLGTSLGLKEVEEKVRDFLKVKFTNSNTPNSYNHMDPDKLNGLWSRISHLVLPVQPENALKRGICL

[10] = target: Alpha-bungarotoxin (Bungarus multicinctus) (UniProt P60615); assay: alpha-bungarotoxin binders on microarray, profiling panel, artefact control for SMM control protein annotation, biochemical, small-molecule microarray, Alexa647 label, 635/667 nm fluorescence (AID 1117); details: alpha-BTX-A647 binding fluorescence, higher = more signal
Sequence of Alpha-bungarotoxin (Bungarus multicinctus) (P60615 whole entry, looked up): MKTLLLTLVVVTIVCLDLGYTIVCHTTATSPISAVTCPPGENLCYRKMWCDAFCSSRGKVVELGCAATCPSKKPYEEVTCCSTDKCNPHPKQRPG

[11] = target: Albumin (Bos taurus) (UniProt P02769); assay: bovine serum albumin binders on microarray, profiling panel, artefact control for SMM control protein annotation, biochemical, small-molecule microarray, Alexa647 label, 635/667 nm fluorescence (AID 1118); details: BSA-A647 binding, fluorescence 635 nm, higher = more signal;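 further: score merges 667 nm emission intensity and signal-to-noise per printed compound spot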
Sequence of Albumin (Bos taurus) (P02769 whole entry, looked up): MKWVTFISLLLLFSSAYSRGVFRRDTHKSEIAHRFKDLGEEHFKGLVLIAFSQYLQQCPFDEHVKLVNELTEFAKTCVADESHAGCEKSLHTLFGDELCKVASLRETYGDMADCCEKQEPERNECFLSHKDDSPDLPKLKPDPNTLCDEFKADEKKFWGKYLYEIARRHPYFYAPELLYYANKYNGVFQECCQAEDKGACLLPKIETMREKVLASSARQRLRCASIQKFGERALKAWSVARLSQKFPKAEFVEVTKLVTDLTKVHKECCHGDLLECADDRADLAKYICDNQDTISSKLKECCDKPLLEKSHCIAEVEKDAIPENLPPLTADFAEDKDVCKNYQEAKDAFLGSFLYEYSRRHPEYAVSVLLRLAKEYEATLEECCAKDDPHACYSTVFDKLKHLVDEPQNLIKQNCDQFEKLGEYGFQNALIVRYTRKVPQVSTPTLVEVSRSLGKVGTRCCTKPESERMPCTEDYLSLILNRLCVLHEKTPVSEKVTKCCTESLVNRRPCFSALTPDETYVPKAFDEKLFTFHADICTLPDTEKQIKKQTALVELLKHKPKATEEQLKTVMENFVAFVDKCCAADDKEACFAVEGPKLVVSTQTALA

[12] = small-molecule microarray binders of probe aXIP, primary screen, biochemical, NeuroSMM set, 635/667 nm fluorescence (AID 1119); details: higher = more signal, called active from +8 up or from −8 down;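 further: probe is the protein aXip251-270 applied at 1 µg/mL to compound-printed slides; binding of probe to printed compounds measured as 667 nm fluorescence plus signal to noise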
[13] = small-molecule binders of probe aNOTCH3, primary screen, biochemical, small-molecule microarray, 635/667 nm fluorescence (AID 1120); details: higher = more signal;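 further: probe is a biotin-tagged antibody raised against NOTCH3 rather than NOTCH3 protein; score merges spot fluorescence near 667 nm with spot signal to noise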
[14] = small-molecule binders of probe aNOTCH2, primary screen, biochemical, small-molecule microarray, 635/667 nm fluorescence (AID 1121); details: higher = more signal;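 further: score merges feature fluorescence read at 667 nm with its signal to noise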
[15] = target: Carbonic anhydrase 2 (Homo sapiens) (UniProt P00918); assay: CAII small-molecule binders, profiling panel, biochemical, small-molecule microarray, Alexa647-labelled CAII (AID 1122); details: CAII-A647 binding fluorescence, higher = more signal
[16] = COS7 lysate on small-molecule microarray, probe aHis, 635 nm (AID 1123); details: COS7 cell lysate, fluorescence, higher = more signal;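 further: z-score combines 667nm fluorescence intensity with signal-to-noise per printed compound spot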
[17] = compound binding in COS7 lysate, probe aLAP1, primary screen, cell lysate, small-molecule microarray (AID 1124); details: probe aLAP1, fluorescence, higher = more signal;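 further: lysate comes from COS7 cells expressing LAP1 and is applied at 0.3 µg/mL; score merges spot fluorescence near 667 nm with signal-to-noise over triplicate slides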
[18] = system: Sam68 (KHDRBS1); assay: Sam68 small-molecule binders, primary screen, biochemical, small-molecule microarray, 635 nm fluorescence (AID 1125); details: small-molecule microarray binding, higher = more signal;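 further: score merges 667 nm channel intensity with signal to noise over triplicate slides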
[19] = system: Chordin-like protein 2 (CHRDL2); assay: CHRDL2 small-molecule binders, primary screen, biochemical, small-molecule microarray, 635 nm fluorescence (AID 1126); details: small-molecule microarray binding, fluorescence 635 nm; higher = more signal;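 further: printed compound slides probed with Chrdl2 protein at 4 µg/mL for 1 h at 4 C; score merges 667 nm emission intensity with signal to noise over three replicate slides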
[20] = target: Concanavalin-A (Canavalia ensiformis) (UniProt P02866); assay: ConA small-molecule binders, primary screen, artefact control for SMM control protein annotation, biochemical, small-molecule microarray, Alexa647 label, 635 nm (AID 1127); details: ConA-A647 binding fluorescence, higher = more signal;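 further: z combines 667 nm emission intensity with signal-to-noise across three replicate slides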
Sequence of Concanavalin-A (Canavalia ensiformis) (P02866 whole entry, looked up): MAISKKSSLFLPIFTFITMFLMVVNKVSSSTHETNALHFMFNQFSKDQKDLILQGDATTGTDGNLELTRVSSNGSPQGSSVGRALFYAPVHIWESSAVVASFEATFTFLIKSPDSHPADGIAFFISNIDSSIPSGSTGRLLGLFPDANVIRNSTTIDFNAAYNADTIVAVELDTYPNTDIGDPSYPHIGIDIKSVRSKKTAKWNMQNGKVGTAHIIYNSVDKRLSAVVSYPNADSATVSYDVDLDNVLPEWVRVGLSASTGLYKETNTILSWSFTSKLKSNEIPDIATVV

Compound	composite z-score [1]	z-score [2]	composite z-score [3]	composite z-score [4]	composite z-score [5]	composite z-score [6]	composite z-score [7]	composite z-score [8]	composite z-score [9]	composite z-score [10]	composite z-score [11]	composite Z-score [12]	composite z-score [13]	composite z-score [14]	composite z-score [15]	composite z-score [16]	composite z-score [17]	composite z-score [18]	composite z-score [19]	composite z-score [20]
O=C(C=Cc1ccc2c(c1)OCO2)c1ccc(F)cc1	-0.9	2.84	0.976	-0.481	-1.41	-0.0455	0.297	-0.126	0.569	0.444	-0.744	-0.188 (inactive)	0.278	-0.0811	-0.236	-0.542	0.134	-0.21	1.31	0.108
CON=C[C@@H](C)[C@H](OCc1ccccc1)C(C)C	-0.933	-0.131	0.418	-0.442	-0.418	-0.0882	-0.419	-0.204	1.15	-0.11	-0.784	-0.47 (inactive)	-0.0647	-0.162	-0.269	-0.606	-0.0291	-0.295	0.54	-0.413
C#CCCCON=C1C[C@@H](O)[C@@H](O)[C@@H]2[C@@H]3C(=O)N(c4cccc(Oc5ccccc5)c4)C(=O)[C@@H]3CC[C@H]12	-0.578	0.18	-0.914	-0.423	0.361	-0.172	-0.138	-0.237	0.441	-0.702	-0.302	1.27 (inactive)	-0.373	-0.14	0.709	0.0922	0.762	-0.582	-0.771	-0.387
O=C1CCCC=C1C(O)CCOC(c1ccccc1)(c1ccccc1)c1ccccc1 (stereo not given)	-1	-3.22	0.13	-0.428	-0.131	-0.0161	-0.366	0.0195	-0.462	-0.28	0.404	0.142 (inactive)	-0.158	-0.169	-0.252	-0.447	-0.146	-1.52	-0.0466	-0.542
COC(=O)CC=C[C@@H](C)[C@@H](C=NO[C@@H](C)c1cn([C@H](CO)Cc2ccccc2)nn1)NS(=O)(=O)c1ccc(C)cc1	-0.0476	-0.858	0.739	-0.598	-0.531	0.0077	-0.0977	0.143	0.258	-0.331	-0.193	-0.0278 (inactive)	0.107	-0.103	-0.146	-0.306	0.232	0.43	0.784	-0.419
COC(=O)[C@@H]1CC[C@H](C)[C@@H](c2ccc(C)cc2)N1C(=O)c1ccc(C=NO[C@@H](C)c2cn([C@H](CO)Cc3ccccc3)nn2)cc1	1.3	-2.25	0.785	-0.0062	-0.388	0.116	-0.0146	-0.0554	0.641	0.51	0.597	-0.222 (inactive)	0.217	-0.09	0.097	1.2	-0.151	1.32	0.892	0.81
CC(=O)OC[C@H]1O[C@H](C#Cc2ccccc2)C=C[C@@H]1OC(C)=O	-0.234	-2.92	0.711	-0.376	-0.449	-0.119	-0.124	0.115	0.288	-0.686	0.243	-0.005 (inactive)	-0.0328	-0.136	0.0239	0.214	0.17	0.182	0.965	-0.0189
CC(=O)O[C@H]1C2=CO[C@H](C)[C@H]3[C@H]4C5=C([C@H](O)[C@H]6O[C@H]6C5=O)[C@H](OC4C)[C@@]23C(=O)[C@@H]2O[C@@H]21 (stereo not given in full)	-0.361	-4.68	0.384	-0.935	-0.994	0.0108	0.0804	0.262	0.963	-1.03	0.767	0.719 (inactive)	0.0836	-0.0357	0.357	0.249	0.228	0.583	0.0249	-0.185
C[C@H]1Cc2c(COc3ccccc3)nc3c(c2CO1)CN(CCOc1ccccc1)CC3	1.14	-0.228	0.635	0.625	-0.255	-0.172	0.0144	-0.502	0.647	0.161	-0.16	-0.711 (inactive)	0.0282	-0.0746	0.635	1.14	0.282	1.32	0.522	1.08
COC(=O)CC=C[C@@H](C)[C@@H](C=NO[C@H](C)c1cn([C@H](CO)Cc2ccccc2)nn1)NS(=O)(=O)c1ccc(C)cc1	0.37	-1.35	0.483	0.333	-0.215	-0.152	0.178	-0.0196	1.42	1.56	0.749	0.863 (inactive)	0.0242	-0.118	-0.276	-0.0104	0.78	0.566	0.437	0.837
O=C1OCCC=C1C(O)CCc1ccccc1 (stereo not given)	-0.0602	-0.364	0.791	-0.818	-0.679	-0.0981	-0.13	0.0229	0.128	0.642	-0.561	0.149 (inactive)	-0.158	-0.145	0.192	-0.215	0.181	-0.0924	0.575	-0.0631
COc1cc(O)c(C(=O)C=Cc2ccc3c(c2)OCO3)c(OC)c1	-2.33	-1.53	-0.143	0.283	-0.582	0.0438	-0.332	-0.219	-0.289	0.825	0.0618	-0.024 (inactive)	-0.0647	-0.134	-0.337	-0.932	-0.185	-1.93	0.102	1
